Measurements from PubChem BioAssay (NCATS).
Results filed as inconclusive are left out. Activity calls are given as the source filed them. Calls follow the shape of the dose curve; as a rule, active = well fitted inhibition curve with a large enough effect; inconclusive = small, poorly fitted or top-dose-only effect; inactive = flat fitted curve, though single readings scatter.

What was measured:
Test in all cases: qHTS profiling for inhibitors of Plasmodium falciparum proliferation (AID 504749); also: nearly all actives have a fitted effect of over 60% in size
Conditions in all cases: P. falciparum in erythrocytes, SYBR Green DNA, 72 h; series mostly up to 28.7 µM
[1] = test system: AA1029
Summary of the method: (§1)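 Quantitative HTS: compounds pinned into medium, infected erythrocytes added (0.3% parasitemia, 2.5% hematocrit), 72 h culture at 37 C under 5% CO2. Saponin/Triton lysis with SYBR Green I, overnight RT, then fluorescence read.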

[2] = test system: C2A
Summary of the method: as §1

[3] = test system: CP211
Summary of the method: as §1

[4] = test system: CP215
Summary of the method: as §1

[5] = test system: CP217
Summary of the method: as §1

[6] = test system: CP250
Summary of the method: as §1

[7] = test system: CP252
Summary of the method: as §1

[8] = test system: CP256
Summary of the method: as §1

[9] = test system: CP260
Summary of the method: as §1

[10] = test system: CP297
Summary of the method: as §1

[11] = test system: CP315
Summary of the method: as §1

[12] = test system: CP325
Summary of the method: as §1

[13] = test system: CP329
Summary of the method: as §1

[14] = test system: FAB9
Summary of the method: as §1

[15] = test system: ICS
Summary of the method: as §1

[16] = test system: N140
Summary of the method: as §1

[17] = test system: P93_24
Summary of the method: as §1

[18] = test system: PC15
Summary of the method: as §1

[19] = test system: SC27B
Summary of the method: as §1

[20] = test system: TAB165
Summary of the method: as §1

Measured: Potency

COC(=O)[C@@H]1[C@@H]2C[C@H]3c4[nH]c5ccccc5c4CCN3C[C@@H]2CC[C@@H]1O
inactive: all assays above

C[C@@H](C(=O)O)c1ccc(-c2ccccc2)c(F)c1
inactive: all assays above
